{
  "source": "PubChem BioAssay AID1851",
  "about": "(National Center for Advancing Translational Sciences (NCATS), 2009)",
  "note": "Hit rate of the full screen: of about 16,000 compounds, about 2,600 (16%) were called active. Roughly 20% stayed inconclusive and do not appear here. Calls follow the shape of the dose curve; as a rule, active = well fitted curve in the direction sought with a large enough effect; inconclusive = small, poorly fitted or top-dose-only effect, or effect the other way; inactive = no such curve, though single readings can be large or run the other way. A selection follows. % is scaled to controls: 0 for no effect and ±100 for the full control effect.",
  "data": [
    {"biological_target": "Cytochrome P450 2D6 (Homo sapiens) (UniProt P10635)", "sequence (P10635 whole entry, looked up)": "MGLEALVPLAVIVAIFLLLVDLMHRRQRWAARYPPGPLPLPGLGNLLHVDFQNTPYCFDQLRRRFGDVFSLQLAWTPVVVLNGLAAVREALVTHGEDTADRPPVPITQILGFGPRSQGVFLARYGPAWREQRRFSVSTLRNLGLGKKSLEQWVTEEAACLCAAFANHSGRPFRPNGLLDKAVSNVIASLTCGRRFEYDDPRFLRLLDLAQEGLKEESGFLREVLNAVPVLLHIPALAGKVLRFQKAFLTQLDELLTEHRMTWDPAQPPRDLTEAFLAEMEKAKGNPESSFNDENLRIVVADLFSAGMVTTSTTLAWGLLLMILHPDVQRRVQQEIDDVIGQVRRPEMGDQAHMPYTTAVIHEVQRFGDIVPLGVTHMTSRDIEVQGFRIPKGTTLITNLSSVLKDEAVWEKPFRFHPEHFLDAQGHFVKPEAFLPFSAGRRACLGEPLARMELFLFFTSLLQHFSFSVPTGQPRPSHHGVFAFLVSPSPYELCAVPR", "assay": "Cytochrome panel assay with activity outcomes", "settings": "recombinant CYP, pro-luciferin dealkylation, luminescence, p450-cyp2d6; series mostly up to 57.1 µM; activity, negative = inhibition: at the top concentration", "values": [
      {"compound": "CC(=O)c1c(N=CN(C)C)nc(C)nc1-c1ccccc1", "activity, negative = inhibition": "-3.91% (inactive)"},
      {"compound": "CC(=O)N[C@@H]1CONC1=O", "activity, negative = inhibition": "18.4% [at 11.4 µM] (inactive)"},
      {"compound": "Cc1ccc(C(=O)N2CCN(c3cc(=O)[nH]nc3-c3ccccc3)CC2)cc1", "activity, negative = inhibition": "0.749% (inactive)"},
      {"compound": "COc1ccc(CNc2ccnc(-c3ccc4c(c3)OCO4)n2)c(OC)c1", "AC50": "10 µM (active)"},
      {"compound": "COC(=O)N1CCC2(CCN(Cc3cc(C(F)(F)F)cc(C(F)(F)F)c3)CC2)CC1", "AC50": "10 µM (active)"},
      {"compound": "O=C(O)c1ccccc1-c1ccccc1C(=O)Nc1ccc2c(c1)[nH]c(=O)c1ccccc12", "activity, negative = inhibition": "-5.23% [at 11.4 µM] (inactive)"},
      {"compound": "CCC(C)(C)n1nnnc1C(C(C)C)N(Cc1ccco1)Cc1cc2cc3c(cc2[nH]c1=O)OCO3", "note": "(stereo unspecified)", "AC50": "14.1 µM (active)"},
      {"compound": "CO[C@@H]1COC(=O)C/C=C\\[C@@H](C)COC(=O)[C@H](Cc2ccccc2)NC(=O)C/C=C\\[C@H]1C", "activity, negative = inhibition": "-17% [at 11.4 µM] (inactive)"},
      {"compound": "COc1ccc(C(=O)Nc2ccc3c(c2)nc(CN2CCN(C(C)=O)CC2)n3C)cc1", "activity, negative = inhibition": "-2.59% (inactive)"},
      {"compound": "COc1ccc(/C=C2\\CCCC3C2=NN(C(=O)c2ccco2)C3c2ccc(OC)c(OC)c2)cc1OC", "note": "(stereo unspecified)", "activity, negative = inhibition": "-5.57% (inactive)"},
      {"compound": "CS[C@]12C(=O)C[C@]3(C)[C@@H](CC[C@@]3(O)C(=O)CO)[C@@H]1CCC1=CC(=O)CC[C@]12C", "activity, negative = inhibition": "0.401% [at 11.4 µM] (inactive)"},
      {"compound": "O=C(O)C1CCN(c2ncnc3ccc(-c4ccccc4C(F)(F)F)cc23)CC1", "activity, negative = inhibition": "-1.69% (inactive)"},
      {"compound": "CN1CCN(c2cc(-c3ccccc3C(F)(F)F)ncn2)CC1", "activity, negative = inhibition": "-0.967% (inactive)"},
      {"compound": "COc1cc(C2C(C#N)=C(N)N(c3sc4c(c3C#N)CCCC4)C3=C2C(=O)CC(C)(C)C3)cc(OC)c1OC", "note": "(stereo unspecified)", "activity, negative = inhibition": "9.61% (inactive)"},
      {"compound": "O=C1CC[C@H](NC(=O)c2ccccc2)C(=O)N1", "activity, negative = inhibition": "1.49% [at 11.4 µM] (inactive)"},
      {"compound": "O=C(CSC1=NCCN1)Nc1ccccc1", "AC50": "1.58 µM (active)"},
      {"compound": "Cc1ccc(C)c(NC(=O)Cn2nnc(C(=O)Nc3c(C)cccc3C)c2N)c1", "activity, negative = inhibition": "-25.4% (inactive)"},
      {"compound": "O=C(NNC(=O)c1ccccc1O)c1ccc(Cl)cc1", "AC50": "2.82 µM (active)"},
      {"compound": "CCC/C=C(\\CCC)C(NS(=O)(=O)c1ccc(Cl)cc1)c1ccc(C(=O)OC)cc1", "note": "(stereo unspecified)", "activity, negative = inhibition": "-8.65% (inactive)"},
      {"compound": "CCOc1cccc(CNCCNC(=O)c2nonc2N)c1", "AC50": "2.24 µM (active)"},
      {"compound": "c1ccc(C(CCN2CC3CCC(CC3)C2)c2ccccc2)cc1", "AC50": "0.794 µM (active)"},
      {"compound": "CS(=O)(=O)N1CCC2(CC1)CN(c1cccc(-c3ccccc3)c1)C2", "activity, negative = inhibition": "-0.816% (inactive)"},
      {"compound": "O=C(N=NC(=O)c1ccc2c(O)n(C3CCCCC3)c(O)c2c1)c1cccnc1", "activity, negative = inhibition": "15.3% (inactive)"},
      {"compound": "O=C(Nc1ccccc1)N1CC2(CCN(C(=O)c3cc(C(F)(F)F)cc(C(F)(F)F)c3)CC2)C1", "AC50": "inactive"},
      {"compound": "Cc1noc(C)c1C(=O)N1CCC2(CCCN(C(c3ccccc3)c3ccccc3)C2)CC1", "AC50": "2 µM (active)"},
      {"compound": "C=C(C)COc1ccc(-c2n[nH]c(C)c2-c2ccc(OC)cc2)c(O)c1", "activity, negative = inhibition": "-87.9% (inactive)"},
      {"compound": "O=C1[C@H]2[C@H]3[C@H](O)[C@H](O)C/C(=N/OC[C@@H](O)COCc4ccco4)[C@@H]3CC[C@@H]2C(=O)N1C1CCCCC1", "activity, negative = inhibition": "7.51% [at 11.4 µM] (inactive)"},
      {"compound": "CN(C)[C@H]1C(=O)C(C(=O)NCN2CCCC2)=C(O)[C@]2(O)C(=O)C3=C(O)c4c(O)cccc4[C@@](C)(O)[C@H]3C[C@@H]12", "activity, negative = inhibition": "-6.78% [at 25.6 µM] (inactive)"},
      {"compound": "C[C@@H](C[C@H](N)C(=O)O)C(=O)O", "activity, negative = inhibition": "14.5% [at 11.4 µM] (inactive)"},
      {"compound": "OC[C@@H]1O[C@@H](n2cnc3c(NC4CCCC4)ncnc32)[C@@H](O)[C@H]1O", "activity, negative = inhibition": "-4.5% (inactive)"},
      {"compound": "Cc1cccc(CNc2ncnc3ccc(-c4ccoc4)cc23)c1", "AC50": "10 µM (active)"},
      {"compound": "Cc1cc(C)c(S(=O)(=O)Nc2ccccc2C(F)(F)F)c(C)c1", "AC50": "6.31 µM (active)"},
      {"compound": "CCCCC[C@H](O)c1cccc(OCc2ccc3ccccc3n2)c1", "activity, negative = inhibition": "-20.4% (inactive)"},
      {"compound": "CC(C)(C)c1cccc(Oc2nn[nH]n2)c1", "activity, negative = inhibition": "7.78% (inactive)"},
      {"compound": "Clc1ccc2[nH]cc(-c3nnnn3-c3ccccc3)c2c1", "AC50": "28.2 µM (active)"},
      {"compound": "Cc1cccc(C(=O)N2CCN(c3ccc([N+](=O)[O-])c(NCc4ccco4)c3)CC2)c1", "activity, negative = inhibition": "-4.34% (inactive)"},
      {"compound": "N#Cc1ccc(CN2CCC3(CC2)CCN(S(=O)(=O)c2ccccc2)CC3)cc1", "activity, negative = inhibition": "-7.01% (inactive)"},
      {"compound": "COC(=O)C1=C(CSc2nncn2C)NC(=O)NC1c1ccc(F)cc1", "note": "(stereo unspecified)", "activity, negative = inhibition": "6.47% (inactive)"},
      {"compound": "CC(C)(C)NC(=S)Nc1ccc(Nc2ccccc2)cc1", "AC50": "14.1 µM (active)"},
      {"compound": "CCN1CCc2nc(NC(=O)c3ccc4c(c3)OCCO4)sc2C1", "activity, negative = inhibition": "-12.3% (inactive)"},
      {"compound": "COC(=O)N1CCC2(CCCN(C(c3ccccc3)c3ccccc3)C2)CC1", "AC50": "10 µM (active)"},
      {"compound": "CC1CN(C(=O)COc2ncnc3ccccc23)CC(C)O1", "note": "(stereo unspecified)", "activity, negative = inhibition": "-0.13% (inactive)"},
      {"compound": "O=C(CSc1ccc(C(F)(F)F)cc1[N+](=O)[O-])Nc1ccccc1", "activity, negative = inhibition": "-20.2% (inactive)"},
      {"compound": "O=c1c(-c2cc(F)cc(F)c2)nc2cnc(Oc3ccccc3)nc2n1C1CC1", "activity, negative = inhibition": "-1.3% (inactive)"},
      {"compound": "Clc1ccc(-c2nnc(-c3cccc4ccccc34)o2)cc1Cl", "activity, negative = inhibition": "17.5% [at 11.4 µM] (inactive)"},
      {"compound": "CNc1nc(-c2cccc(C#N)c2)nc2ccccc12", "activity, negative = inhibition": "8.46% (inactive)"},
      {"compound": "COC(=O)[C@@H]1C[C@H]1[C@@H](NC(=O)c1cc(C)on1)c1ccccc1", "activity, negative = inhibition": "-20.1% (inactive)"},
      {"compound": "NC(=S)SCCC(=O)O", "activity, negative = inhibition": "4.51% [at 11.4 µM] (inactive)"},
      {"compound": "COc1cccc(Cn2c(=O)c(-c3cn(C)c4ccccc34)nc3cnc(OC)nc32)c1", "activity, negative = inhibition": "-6.37% (inactive)"},
      {"compound": "CC(C)(C)CNCCO", "activity, negative = inhibition": "17.6% [at 11.4 µM] (inactive)"},
      {"compound": "CCCC(=O)Nc1c(C)n[nH]c1C", "activity, negative = inhibition": "0.796% (inactive)"},
      {"compound": "CCc1ccccc1N1C(=O)c2cccc3c(N4CCOCC4)c([N+](=O)[O-])cc(c23)C1=O", "activity, negative = inhibition": "2.74% (inactive)"},
      {"compound": "CCC(C)(C)n1nnnc1C(C(C)C)N(CCCO)Cc1cc2cc(C)ccc2[nH]c1=O", "note": "(stereo unspecified)", "activity, negative = inhibition": "-18.4% (inactive)"},
      {"compound": "O=C(NCc1n[nH]c(=S)n1-c1ccccc1)c1ccc(S(=O)(=O)N2CCOCC2)cc1", "activity, negative = inhibition": "14.4% (inactive)"},
      {"compound": "COc1cc(NC(=O)C2CCN(S(=O)(=O)c3cccc4nonc34)CC2)cc(OC)c1", "AC50": "0.562 µM (active)"},
      {"compound": "Cc1ccc(/C=N/NC(=O)Cn2nccc2C)o1", "activity, negative = inhibition": "-1.83% (inactive)"},
      {"compound": "COc1ccc(C2=NOC(C(=O)NCc3ccco3)C2)cc1OC", "note": "(stereo unspecified)", "activity, negative = inhibition": "-6.05% (inactive)"},
      {"compound": "CCOc1ccc(C(C)=O)cc1N1C(=O)C2C3C=CC(C3=C(C)C)C2C1=O", "note": "(stereo unspecified)", "activity, negative = inhibition": "-2.5% (inactive)"},
      {"compound": "Cc1noc(C)c1-c1ccc2ncnc(N3CCOCC3)c2c1", "activity, negative = inhibition": "8.01% (inactive)"},
      {"compound": "COc1ccc(Nc2cc(=O)n(C3CCCCC3)c(=O)[nH]2)c(OC)c1", "activity, negative = inhibition": "2.69% (inactive)"},
      {"compound": "Cc1cc(/C=C2\\SC(=S)NC2=O)c(C)n1C", "activity, negative = inhibition": "-6.16% (inactive)"},
      {"compound": "CCN(CC)C(=O)N1CCN(C)CC1", "activity, negative = inhibition": "2.61% [at 25.6 µM] (inactive)"},
      {"compound": "FC(F)(F)c1ccccc1-c1ccc2ncnc(NCc3cccs3)c2c1", "AC50": "10 µM (active)"},
      {"compound": "C=CCNC(=S)NNc1ncnc2sc3c(c12)CC(C)(C)OC3", "activity, negative = inhibition": "-2.64% (inactive)"},
      {"compound": "O=C(O)C1C2C=CC3(CN(Cc4ccccn4)C(=O)C13)O2", "note": "(stereo unspecified)", "activity, negative = inhibition": "-2.08% (inactive)"},
      {"compound": "CCn1c(-c2ccc3ncccc3c2)n[nH]c1=S", "activity, negative = inhibition": "-1.86% (inactive)"}
    ]}
  ]
}
